From PubChem
Only some compounds are listed: those with a hit (about 7.8% of all), similar ones and a draw of the others.
PostGolgi yeast: growth inhibition of a yeast mutant, post-Golgi transport screen; post-Golgi transport phenotypic cell assay; hit rate 0.9% among 98,000; inhibition, % at 10 µM; AID 739;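 also: yeast cells grown in 1536-well plates; yeast grown about 18 h at 30C before absorbance read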
PostGolgi ctrl: yeast control strain growth, post-Golgi counter-screen. efflux-deficient yeast background strain, growth absorbance A615, 16 h. inhibition, % at 10 µM. hit rate 5% among 98,000. AID 738
sEH act: activators of human soluble epoxide hydrolase | purified human sEH enzymatic activity, activator screen | hit rate 0.04% among 91,000 | AID 717 | P34913 | activation, % at 2 µM; in the data active = activation above about 37%
sEH inh: soluble epoxide hydrolase (human) inhibition. P34913. recombinant human sEH enzymatic activity assay. inhibition, % at 2 µM. hit rate 0.34% among 91,000; in the data active = inhibition above about 80%
Cav32 inh: human Cav3.2 channel inhibition, primary screen; O95180; Cav3.2-expressing cells, Fluo-4 calcium fluorescence FDSS; active compounds read low; B-score at 10 µM; hit rate 4% among 100,000;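 active = single-dose well whose peak fluorescence ratio is a statistical outlier from its plate by either plate-standardised score or position-corrected B-score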
The depositor's hits bear a star; x = not tested or not shown. Rule as the data show it, unless noted: active = inhibition above about 30%; inactive = the rest.

SMILES	PostGolgi yeast	PostGolgi ctrl	sEH act	sEH inh	Cav32 inh
Cc1ccc(NC(=O)CCSc2nc(C)cc(C)n2)cc1	0	6	-9	11	0.42
Cc1cc(C(=O)Nc2c(C)nn(Cc3ccccc3Cl)c2C)no1	-7	-1	0	2	-0.27
O=C(Nc1ccc2c(c1)OCO2)C1CCN(Cc2cnn(-c3ccccc3)c2-n2cccc2)CC1	1	4	-66	66	-5.2*
CCn1cc(S(=O)(=O)CC(=O)NC2CCCCC2)c2ccccc21	9	42*	x	x	0.98
CC(=O)c1cc2c(cc1NC(=O)C1CC1)OCO2	x	x	11	-6	0.74
CC(=O)N1CN(CCCn2ccnc2)Cc2c1sc1c2CCCC1	-12	-5	-19	19	x
CCOC(=O)c1cn2c3c(c(F)c(F)cc3c1=O)SC(N1CCOCC1)=N2	x	x	10	-7	x
Cc1cc(N2CCCc3ccccc32)n2ncnc2n1	1	14	x	x	-0.13
COC(=O)c1cc(NC(=O)Nc2cccc(Cl)c2)ccc1Cl	25	41*	-50	51	0.014
CCOc1cc(N2CCOCC2)c(OCC)cc1NS(=O)(=O)c1ccc(Cl)s1	3	7	9	-9	-3.7
COc1cc(C2Nn3c(nnc3-c3ccccc3OC)S2)ccc1O (stereo not given)	x	x	-8	11	1.4
Cc1ccc(S(=O)(=O)NC(C)CCc2ccccc2)cc1 (stereo not given)	-11	28	1	1	-4.1*
O=C(Nc1ccc(OC(F)F)cc1)Nc1cccc(C(F)(F)F)c1	79*	64*	-86	86*	-0.65
CCc1ccc(/C=N/NC(=O)c2cc(C3CC3)nc3ccccc23)s1	11	32*	5	-3	-1.1
CCOc1nc2ccccc2nc1C	3	-8	-17	20	-0.31
Cc1cccc(NC(=O)c2nc[nH]c2C(=O)N[C@@H](CC(C)C)C(=O)OC(C)(C)C)c1	x	x	x	x	1.1
O=C(C1CCC1)N1CCc2cc(S(=O)(=O)NCCN3CCN(c4ccccc4F)CC3)ccc21	-1	38*	x	x	-3.2
CC(=O)c1sc2nc(-c3cccs3)ccc2c1N	0	24	0	-3	-1.8
O=C(NCCOc1ccccc1)c1cc2ccccc2o1	-9	20	-6	2	-1.3
N/C(=N\S(=O)(=O)c1ccc(Cl)s1)c1ccccc1	21	1	-1	0	-5.8*
O=C(Nc1cnc2ccccn2c1=O)c1ccc(Cl)cc1	-14	2	-3	6	0.3
Cc1nnc(SCC(=O)Nc2sccc2C(N)=O)n1Cc1ccccc1	6	32*	x	x	1.3
COc1ccc(CN2CCCCC2c2cccnc2)c(OC)c1C (stereo not given)	x	x	x	x	0.079
N#Cc1c(NC(=O)c2cccnc2)sc2c1CCC2	-13	8	-10	10	-0.17
O=C(Nc1ccccc1N1CCCCC1)c1ccccc1F	-4	34*	8	-9	-0.36
SMILES	PostGolgi yeast	PostGolgi ctrl	sEH act	sEH inh	Cav32 inh
CC(C)(C)c1ccc(S(=O)(=O)Nc2cccnc2)cc1	-3	30*	22	-21	-1.5
Cc1ccc(-c2csc(N/N=C/c3ccco3)n2)cc1	-14	34*	0	1	-1.2
CCN(CC)c1nc(-c2cccc(OC)c2O)nc2ccccc12	-3	32*	5	-5	1.2
Cc1cccc(NC(=O)C2(c3ccccc3)CC2(Cl)Cl)c1 (stereo not given)	13	35*	0	1	-8*
COc1ccc(-n2c(Cc3cccn3C)nnc2SCC(=O)Nc2ccc(C)cc2)cc1	6	8	x	x	-7.9*
CCCSc1nc(NCc2ccco2)c2c3c(sc2n1)COC(C)(C)C3	-1	47*	-2	4	-5.6*
O=C(NCc1ccccn1)[C@H]1C[C@@H]1[C@H](NP(=O)(c1ccccc1)c1ccccc1)c1ccccc1	x	x	x	x	0.39
CCn1c(N)nc2ccccc21	5	-9	16	-17	1.1
CCOC(=O)CSC1=C(C#N)C(c2ccco2)C(C(=O)Nc2cccc(C(F)(F)F)c2)=C(C)N1 (stereo not given)	-2	97*	10	-4	-2.3
CCC(C)N1CC23C=CC(O2)C(C(=O)OCc2ccccc2)C3C1=O (stereo not given)	6	16	-10	9	0.55
CCOC(=O)C1=C(C)n2c(s/c(=C/c3cccc([N+](=O)[O-])c3)c2=O)=NC1c1ccc(O)c(OC)c1 (stereo not given)	61*	39*	-1	-2	-1.8
O=C(CN1CCC(C(O)(c2ccccc2)c2ccccc2)CC1)Nc1ccccc1	15	-3	2	-2	-2.4*
c1ccc2c(c1)CCN(c1nc3ccccc3n3cnnc13)C2	-5	43*	-9	12	x
